Inconclusive results are not listed. A number with no mark means an inactive call. Calls come from the whole dose curve; as a rule, active = well fitted curve in the direction sought with a large enough effect in the repeat runs; inconclusive = weak or mixed curves; inactive = no such curve, though single readings can be large; an effect the other way counts as inactive or inconclusive.
Assay: qHTS assay to identify small molecule agonists of the RXR signaling pathway - cell viability counter screen (AID 1159529);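 note: HEK 293T cells carrying an RXR-alpha UAS beta-lactamase reporter; nearly all actives have a fitted effect of over 50% in size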
Details: RXR-alpha-bla HEK293T viability, CellTiter-Glo, 16 h; series mostly up to 76.8 µM; activity change, negative = cytotoxicity: at the top concentration
Summary of the method: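 In this parallel viability measure, GeneBLAzer RXR-alpha HEK 293T cells (2% charcoal-stripped FBS) were given a 5 hr preincubation, treated with compounds 16 hr at 37 C, and read by CellTiter-Glo luminescence.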
% is set by controls: 0 for no effect and ±100 for the full control effect.

| SMILES | activity change, negative = cytotoxicity |
| --- | --- |
| CCC(=O)Nc1ccc(O)cc1 | 9.12% [at 35.3 µM] |
| C/C(=N\O)[C@@H](C)NCC(C)(C)CN[C@H](C)/C(C)=N/O | 7.27% [at 35.3 µM] |
| OCc1c2ccccc2cc2ccccc12 | 2.35% |
| O=C1Nc2ccc([N+](=O)[O-])cc2C1=O | -5.63% |
| O=S(=O)(O)C(F)(F)F | 4.95% |
| OCc1ccccc1O | -1.44% [at 35.3 µM] |
| c1ccc(CN(CC2=NCCN2)c2ccccc2)cc1 | -17.4% [at 35.3 µM] |
| Cc1ncc(CO)c(CN)c1O | 18.5% [at 35.3 µM] |
| COC(=O)C(C)O (configuration not stated) | 9.37% |
| O=c1[nH]cnc2c1ncn2[C@@H]1O[C@H](CO)[C@@H](O)[C@H]1O | 7.45% [at 35.3 µM] |
| Cn1cnc2c(F)c(Nc3ccc(Br)cc3Cl)c(C(=O)NOCCO)cc21 | 0.288% [at 35.3 µM] |
| NC(Cc1ccc(F)cc1)C(=O)O (configuration not stated) | 2.52% [at 6.97 µM] |
| O=Cc1ccc(F)c(Br)c1 | 2.84% |
| Cc1cn([C@@H]2O[C@H](CO)[C@@H](O)[C@@H]2F)c(=O)[nH]c1=O | 9.72% [at 35.3 µM] |
| C=C(C)C(=O)OCCOP(=O)(O)O | 4.82% |
| CC1CN(c2ccccc2)NC1=O (configuration not stated) | 10.5% |
| CCOc1ccc(NC(N)=O)cc1 | -5.66% |
| CCCCNCCCC | 9.32% |
| FC(F)(F)c1ccccc1 | 12.4% |
| Nc1cccc(S(=O)(=O)O)c1 | -16.9% |

Assay: qHTS assay to identify small molecule antagonists of the retinoid acid receptor (RAR) signaling pathway - cell viability counter screen (AID 1159551); note: nearly all actives have a fitted effect of over 35% in size
Details: C3RL4 cells viability, ATP luminescence (CellTiter-Glo), 6 h; series mostly up to 92.4 µM; activity change, negative = cytotoxicity: at the top concentration
Summary of the method: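 Luminescent ATP quantitation (CellTiter-Glo) gave cell viability in C3RL4 cells exposed to test chemicals for 6 h at 37 C alongside 1 uM final retinol.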

| SMILES | activity change, negative = cytotoxicity |
| --- | --- |
| CC(Oc1c(Cl)cccc1Cl)C1=NCCN1 (configuration not stated) | -0.745% [at 42.5 µM] |
| CC(=O)Nc1ccc(C)c(Cl)c1 | -0.987% |
| C=CCCCCCCCCO | 4.32% |
| CCN(CC)CC1CCCCN1CC(=O)N1c2ccccc2C(=O)Nc2cccnc21 (configuration not stated) | -0.12% [at 42.5 µM] |
| OCCN1CCN(CCO)CC1 | 4.18% |
| CC(C)C(=O)OCC(C)(C)C(O)C(C)C (configuration not stated) | 1.16% |
| CN(CC1(C)CCCO1)S(=O)(=O)c1ccc(Cl)c(S(N)(=O)=O)c1 (configuration not stated) | 1.99% [at 42.5 µM] |
| Cc1ccc(C(C)C)cc1O | -0.122% |
| Cc1c[nH]c(=S)[nH]c1=O | -0.948% |
| O=C(O)c1cccc(Cl)c1Cl | -0.595% |
| OC[C@H]1O[C@@H](O[C@H]2[C@H](O)[C@@H](O)[C@H](O)O[C@@H]2CO)[C@H](O)[C@@H](O)[C@H]1O | -0.642% |
| COC(C)CCO (configuration not stated) | 5.02% |
| CC(C)c1ccccc1 | -0.42% |
| CCCc1c2oc(C(=O)O)cc(=O)c2cc2c(=O)cc(C(=O)O)n(CC)c12 | 0.979% [at 42.5 µM] |
| O=C1C=CC(=O)O1 | 1.95% |
| CC1=NN(c2cc(Cl)c(S(=O)(=O)O)cc2Cl)C(=O)C1N=Nc1ccc(S(=O)(=O)O)cc1 (configuration not stated) | 0.459% |
| Oc1ccccc1F | 1.27% |
| CC(C)CCCCCCc1ccc(OCCOCCO)cc1 | 1.07% |
| CCC(=O)Nc1ccc(O)cc1 | 2.16% [at 42.5 µM] |

| SMILES | activity change, negative = cytotoxicity |
| --- | --- |
| C/C(=N\O)[C@@H](C)NCC(C)(C)CN[C@H](C)/C(C)=N/O | -0.701% [at 42.5 µM] |
| OCc1c2ccccc2cc2ccccc12 | 0.671% |
| O=C1Nc2ccc([N+](=O)[O-])cc2C1=O | 0.286% |
| O=S(=O)(O)C(F)(F)F | -0.972% |
| OCc1ccccc1O | 0.923% [at 42.5 µM] |
| c1ccc(CN(CC2=NCCN2)c2ccccc2)cc1 | 0.896% [at 42.5 µM] |
| Cc1ncc(CO)c(CN)c1O | 1.42% [at 42.5 µM] |
| COC(=O)C(C)O (configuration not stated) | 0.0587% |
| Cn1cnc2c(F)c(Nc3ccc(Br)cc3Cl)c(C(=O)NOCCO)cc21 | -0.0218% [at 42.5 µM] |
| NC(Cc1ccc(F)cc1)C(=O)O (configuration not stated) | 2.5% [at 8.39 µM] |
| O=Cc1ccc(F)c(Br)c1 | 1.91% |
| Cc1cn([C@@H]2O[C@H](CO)[C@@H](O)[C@@H]2F)c(=O)[nH]c1=O | -0.109% [at 42.5 µM] |
| C=C(C)C(=O)OCCOP(=O)(O)O | 0.403% |
| CC1CN(c2ccccc2)NC1=O (configuration not stated) | 1.26% |
| CCOc1ccc(NC(N)=O)cc1 | 0.967% |
| CCCCNCCCC | -0.695% |
| FC(F)(F)c1ccccc1 | 0.262% |
| Nc1cccc(S(=O)(=O)O)c1 | 0.0934% |

Source: PubChem BioAssay (Tox21)
